# Assay outcomes (PubChem)
# Only a selection was taken, and hits are over-represented in it overall.
# Tgondii IFNg: blocks Toxoplasma gondii growth in the presence of IFN-gamma | activity change, negative = inhibition, % (no concentration beside the values) | 3.8% of 69,000 active | AID 1259416 | Toxoplasma gondii growth in IFN-gamma-treated host cells; hits give low values; in the data active = activity change below about -70%, passing the limit was not always enough;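 also: host cells are HeLa cells infected with Toxoplasma gondii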
# An asterisk follows results filed as active; i = inactive; ! = not active in a repeat.
SMILES,Tgondii IFNg
Cc1ccc2[nH]cc(CCN3CC(C(=O)Nc4nnc(CC(C)(C)C)s4)CC3=O)c2c1 (stereo not given),183
CN(C)CCN1C[C@H]2CN(Cc3cccs3)C[C@H]2C1=O,-1
COC1CCCC(C(=O)N2CCC3(CC2)C(=O)Nc2ccc(-c4cccc(F)c4)cc23)C1 (stereo not given),11
Cc1ccc(-c2nnc(-c3nc(NCCCN4CCc5ccccc5C4)c4ccccc4n3)o2)cc1,-118*
CCc1cc(Cn2ccnc2-c2ccccc2SC)on1,1
CC(C)(C)C(=O)N1CCN(C2c3ccccc3-c3ccccc32)CC1,-94*
CCOc1ccc(Nc2nc3ccccc3nc2Nc2ccc(OCC)cc2)cc1,-100*
COc1ccc(CNc2nc(-c3nnc(-c4ccccc4)o3)nc3ccccc23)cc1,i
O=S(=O)(c1cccc(Cl)c1)N1CCc2nc(-c3ccccc3)sc2C1,1
Cc1ccc(-c2nc(CSc3nc4c(=O)[nH]cnc4n3-c3ccccc3)c(C)o2)cc1,-104*
CCC(=O)N1CCc2c([nH]c3ccccc23)C12C(=O)N(C)c1ccc(Br)cc12 (stereo not given),109
CCCN(Cc1cccc(Cl)c1)C(=O)c1ccoc1,-3
CC(C)C(=O)NC1COC2(CCN(C(=O)Cc3ccccn3)CC2)C1 (stereo not given),-2
Cn1cnnc1Sc1c([N+](=O)[O-])ncn1C,-46
CCN1c2cc(C)ccc2-n2cccc2C12CCN(C(=O)Nc1ccc(C)cc1Cl)CC2,107
C[C@H](NC(=O)Cc1cc(F)cc(F)c1)C(=O)N[C@@H]1C(=O)N(C)c2ccccc2-c2ccccc21,-83*
OCc1csc(-c2cccc3cnccc23)n1,-5
Cc1cc(-c2ccc3c(c2)OCO3)cnc1N,52
CCOc1ccccc1-c1nc(Cn2nnc(C(=O)Nc3cccc(C)c3C)c2C)c(C)o1,43
COC(=O)c1[nH]ncc1CN1CCN(S(=O)(=O)c2ccccc2)CC1,3
COc1ccc2nc(C)cc(Nc3ccccc3O)c2c1,-63
Cc1ncsc1C(=O)N1CCC(c2cc3nc(N(C)C)ncc3c(=O)[nH]2)CC1,8
Cc1ccc(C)n1NC(=O)c1ccccc1O,-95*
Cc1ccc(OCC(=O)NCCc2sc(-c3ccc(F)cc3)nc2C)cc1,-24
O=C(COc1cccc(-n2cnnc2)c1)N1CCOCC1,-85*
SMILES,Tgondii IFNg
Cc1cc(Nc2ccc(NC(=O)c3ccc(Nc4ccnc5ccccc45)cc3)cc2)nc(N)n1,-78*
O=C(CSc1nc2[nH]c(=O)cc(O)c2s1)Nc1ccc(Cl)c(C(F)(F)F)c1,6
COc1c2ccoc2cc2oc(=O)ccc12,-87*!
O=C(Cn1ncc2c(N3CCOCC3)ncnc21)NCc1cccc(Cl)c1,63
O=C(c1ccccc1F)N1CCC2(CC1)Nc1ccccc1-n1cccc12,8
Cc1ccc(Nc2nc(-c3nnc(-c4ccc(C)cc4)o3)nc3ccccc23)cc1,42
O=c1cc(-c2ccc(O)c(O)c2)oc2cc(O)cc(O)c12,9
CCOC(=O)C1CCN(C(=O)c2nn(-c3ccccc3)nc2C)CC1,-5
CCN(C)Cc1ccc(-c2nc(-c3ccncc3)cc(=O)[nH]2)cc1,0
O=C(Nc1ccc(F)cc1)C(c1ccccc1)N(Cc1ccccc1)C(=O)c1cnccn1 (stereo not given),-2
Cc1nc2nnc3ccc(C(=O)C(C)C)cc3c2n1C1CCCC1,1
CCCCc1ccc2nc(NC(=O)OC)[nH]c2c1,-32
COc1ccc(-c2nc(CN(c3ccc(OC)cc3)S(=O)(=O)c3ccc(C)cc3)c(C)o2)cc1,4
COCCC1CN(C(=O)COc2c(C)ccc(C)c2C)CCO1 (stereo not given),-12
CC(C)CCN1Cc2c(C(=O)N3CCCCCC3)ncn2-c2ccccc2S1(=O)=O,-3
O=C(NCCCN1CCCCC1)c1csc(-c2ccc(N3CCCC3)nc2)n1,16
CS(=O)(=O)c1ccc(-c2cc(N)nc3[nH]ccc23)cc1,4
CCN(Cc1ccccn1)C(=O)c1ccc(OCC(=O)N2CCCCC2)cc1,-3
CN(Cc1ccccn1)C(=O)C1=NOC2(CCN(S(=O)(=O)c3cccc(F)c3)C2)C1 (stereo not given),-81*
CCCCNC(=O)CN(C)C(=O)c1cccc(-c2ccc(O)cc2)c1,2
Cc1ccc(-c2nc(C(=O)NC(C)C)c3n2CCCCC3)cc1,-78*
COc1cc(C)c2c(c1)C=CC1C2CCC2(C)C(O)CCC12 (stereo not given),25
CNS(=O)(=O)c1ccc(CCC(=O)NC2CCCOC2)cc1 (stereo not given),-14
Cc1ccc(Cn2c(-c3ccc(F)cc3)c(-c3ccc(F)cc3)nnc2=O)cc1,-83*
Cc1nccn1CCN(C)c1nc(C(C)(C)C)nc2c1cnn2C,-12
Cc1cc(C)n(CC(C)C(=O)NC(Cc2cccs2)c2nccs2)n1 (stereo not given),70
CCN(C)C(=O)c1cnc(-c2noc3cc(N4CCCCC4)ccc23)s1,-44
Cc1nccc([C@@H]2C[C@H]3CCN(C(=O)c4cnccn4)C[C@@H]3O2)n1,27
CN1CCN(CCC(=O)N2CCN(c3nsc4ccccc34)CC2)CC1,25
